We go through 50 molecules from PubChem BioAssay AID1851 (National Center for Advancing Translational Sciences (NCATS), 2009).

Several values for one entry are separate records, joined by “and”; a condition that tells them apart may be missing. Equal entries are not always repeated. Out of some 16,000 compounds screened, about 5,700 (36%) were called active. Inconclusive results (about 24%) are left out. The list shows a part of the results. Unmarked numbers belong to inactive results. Calls follow the shape of the dose curve; as a rule, active = well fitted curve in the direction sought with a large enough effect; inconclusive = small, poorly fitted or top-dose-only effect, or effect the other way; inactive = no such curve, though single readings can be large or run the other way.
% is scaled to controls: 0 for no effect and ±100 for the full control effect.

Cytochrome P450 1A2 (Homo sapiens), sequence (P05177 whole entry, looked up): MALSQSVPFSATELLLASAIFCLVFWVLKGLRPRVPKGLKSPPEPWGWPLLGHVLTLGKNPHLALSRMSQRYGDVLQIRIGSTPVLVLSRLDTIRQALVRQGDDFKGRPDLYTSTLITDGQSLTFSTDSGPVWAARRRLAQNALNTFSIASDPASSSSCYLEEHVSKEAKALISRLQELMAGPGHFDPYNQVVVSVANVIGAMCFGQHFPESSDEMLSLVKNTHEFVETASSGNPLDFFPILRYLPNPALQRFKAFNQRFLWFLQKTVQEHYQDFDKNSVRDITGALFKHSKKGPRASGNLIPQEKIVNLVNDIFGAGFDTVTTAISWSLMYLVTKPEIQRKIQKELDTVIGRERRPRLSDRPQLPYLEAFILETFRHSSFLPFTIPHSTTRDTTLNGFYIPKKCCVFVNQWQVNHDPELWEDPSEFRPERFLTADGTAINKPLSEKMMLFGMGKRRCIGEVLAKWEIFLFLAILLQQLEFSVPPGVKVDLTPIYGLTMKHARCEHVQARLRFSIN

The assay concerns the target Cytochrome P450 1A2 (Homo sapiens) (UniProt P05177). Nature of the assay: Cytochrome panel assay with activity outcomes. As to conditions: recombinant CYP, pro-luciferin dealkylation, luminescence, p450-cyp1a2; series mostly up to 57.1 µM; activity, negative = inhibition: at the top concentration.
In the case of `CC[N+](CC)(CC)CC`, the “activity, negative = inhibition” value was 11.2%. For `CC(=O)Nc1ccc(N2CCCCC2)c(C(=O)Nc2cccc(C)c2)c1`, the AC50 is 14.1 µM (active). On to `Cc1ccc(N(Cc2ccc([N+](=O)[O-])cc2)C(=O)c2ccco2)cc1`, for which the AC50 is 12.6 µM (active). For `O=C(CSc1nc2ccccc2o1)N1c2ccccc2Sc2ccc(Cl)cc21`, the AC50 was 2.24 µM (active).

As to `C/C(=N\NC(=O)c1ccc(Br)cc1)c1ccccc1`, the concentration at half-maximal activity (AC50) is 1.41 µM (active). On to `CCOC(=O)C1CCCN(C(=O)CSCc2ccccc2)C1` (stereo not given), for which the “activity, negative = inhibition” value is -15.5%. Consider `O=c1c(-c2ccc(F)cc2)nc2cnc(N3CCNCC3)nc2n1Cc1ccc(F)cc1`, for which the AC50 is 15.8 µM (active). With `O=C(O)c1cc(-c2ccncc2)nc2ccccc12`, the activity, negative = inhibition is -9.92% [at 11.4 µM]. On the same count and under the same terms, in the case of `CCOc1ccc(C(=O)CCC(=O)O)cc1` it was -8.88%. The same measure, in the same setting: in the case of `O=C(NCCCN1CCN(c2ccccc2F)CC1)C1CCC(=O)N1C1CCCCC1` (stereo not given) it was 0.883%. On to `Cc1cnc(CNc2ccnc(-c3cccc(NS(C)(=O)=O)c3)n2)cn1`, for which the AC50 was 20 µM (active). Take `COC(=O)N1CCC2(CCN(Cc3ccccc3OC)CC2)CC1`: the “activity, negative = inhibition” value was 2.41%. For `O=C1C2[C@@H](c3ccccc3)N[C@@H](c3ccccc3)C1[C@H](c1ccccc1)N[C@H]2c1ccccc1`, the activity, negative = inhibition was -18.6% [at 11.4 µM]. For `CC(C)CC(c1nnnn1C(C)C)N1CCN(c2ccccc2)CC1` (stereo not given), the “activity, negative = inhibition” value is -13.3%.

For `CCN(CC)CCNC(=O)c1ccc(NC(C)=O)cc1`, the “activity, negative = inhibition” value is -7.76%.

Take `O=C(Cc1ccccc1I)Nc1ccccc1`: the AC50 is 12.6 µM (active). Turning to `CCn1nnnc1SCC(=O)c1ccc2c(c1)OCCO2`, the AC50 was 8.91 µM (active).

Consider `CCCCCn1c(CN2CCCCC2C)nc2c1c(=O)n(C)c(=O)n2C` (stereo not given), for which the “activity, negative = inhibition” value was -17%.

Take `CC(=O)OC[C@H]1O[C@@H](CCO/N=C2/[C@H]3O[C@@H]3[C@@H](O)[C@H]3[C@H]2CCn2c(=O)n(-c4ccccc4)c(=O)n23)C=C[C@@H]1OC(C)=O`: the activity, negative = inhibition is -3.93% [at 11.4 µM]. As to `Cc1ncc(COP(=O)(O)O)c(C)c1O`, the activity, negative = inhibition was -20.3% [at 11.4 µM]. For the molecule `CCCSc1nnc(CSc2nc3nc(C)cc(C)n3n2)o1`, the AC50 entry is “inactive”.

On to `Cc1noc(C)c1-c1nccc(-n2ccnc2)n1`, for which the AC50 is 0.2 µM (active). As to `CC(C)CN1CCC2(CC1)CCN(C(=O)c1ccncc1)CC2`, the “activity, negative = inhibition” value is 7.78%. Consider `Clc1ccc2c(c1)N(CCCN1CCCC13CCCCC3)c1ccccc1S2`, for which the activity, negative = inhibition is -6.18% [at 2.29 µM]. For `CCN(CC)c1ccc(NC(=O)CSc2nnc3nc(C)cc(C)n23)cc1`, the “activity, negative = inhibition” value was 1.82%. As to `COc1ccc([C@@H]2CNC(=O)C2)cc1OC1CCCC1`, the AC50 is 3.16 µM (active) and 3.98 µM (active). Consider `CC(C)NC(=O)c1ccccc1NC(=O)/C=C/c1ccc([N+](=O)[O-])cc1`, for which the “activity, negative = inhibition” value was 10.2%. With `CC(C)(C)CC(C)(C)c1ccc(O)c(C[N+](C)(C)[O-])c1`, the activity, negative = inhibition was -17.9% [at 2.29 µM]. Take `O=[N+]([O-])c1ccc(Cl)c(/C=N/N2CCN(Cc3ccccc3)CC2)c1`: the AC50 is 2.51 µM (active). For `O=C(c1ccco1)N1CCC2(CCCN(Cc3ccccc3)C2)CC1`, the “activity, negative = inhibition” value is -4.78%. Same read-out and setting: the value for `COC(=O)c1c(C)nc2ccccc2c1C(=O)O` was -9.4%; that for `COCOc1cc(OC)ccc1C(=O)/C=C\c1ccc2c(c1)OCO2` was -3.69% [at 11.4 µM]; that for `Cc1cc(C)n(-c2cc(N3CCN(S(=O)(=O)c4ccc(C)c(C)c4)CC3)ccc2[N+](=O)[O-])n1` was 5.25%. Turning to `CCOC(=O)N/N=C1/C[C@@H](O)[C@@H](O)[C@@H]2[C@@H]3C(=O)N([C@@H](C)c4ccccc4)C(=O)[C@H]3CC[C@H]12`, the “activity, negative = inhibition” value is 7.27% [at 11.4 µM]. Take `CC(=O)NCCNc1cc(-c2ccccc2CN(C)C)ncn1`: the “activity, negative = inhibition” value is -20.9%. The same measure, in the same setting: the value for `CN(C)C(=O)c1ccc(-c2ccc3ncnc(N4CCNCC4)c3c2)cc1` was -13.6%. Take `CCOC(=O)c1c(-c2ccccc2)nc2ccccn12`: the AC50 was 1.12 µM (active). `Cc1cc(C)nc(Nc2ncc(O)n2-c2ccccc2)n1`: the AC50 is 2.82 µM (active). With `O=C1C2=C(NC(=S)NC2c2ccc(Cl)cc2)NC(c2ccc(Cl)cc2)N1c1ccc(Cl)cc1` (stereo not given), the AC50 was 12.6 µM (active).

Turning to `COc1ccccc1CCn1c(=O)c(-c2ccc(F)c(F)c2)nc2cncnc21`, the AC50 was 2 µM (active). Consider `CN(C)CCCn1cnc2cc(Cl)c(Cl)cc21`, for which the activity, negative = inhibition was -19.9% [at 2.29 µM]. As to `O=S(=O)(NCc1cc(-c2ccccc2Cl)no1)c1ccccc1`, the AC50 was 7.08 µM (active).

For `Cc1cc(C)cc(N(C(=O)c2ccccn2)C(C(=O)NC2CCCCC2)c2cccs2)c1` (stereo not given), the “activity, negative = inhibition” value is -5.91%.

As for `COc1ccc(Nc2nc(N)nc(CSc3n[nH]c(-c4ccccc4)n3)n2)cc1`, the half-maximal activity concentration (AC50) is 15.8 µM (active).

For `CCC(=O)c1ccc(OCC(O)CN2CCCCC2)cc1` (stereo not given), the “activity, negative = inhibition” value was 9.96%.

For the molecule `COc1cc(/C=C(/C#N)c2nc3ccccc3[nH]2)ccc1OCC(=O)Nc1ccccc1C`, the “activity, negative = inhibition” value is 2.56%. Take `Cc1cccc(C)c1NC(=O)c1cc2c(=O)c3ccccc3oc2nc1C(F)(F)F`: the “activity, negative = inhibition” value is -28.1%. On the same count and under the same terms, in the case of `COc1ccc(CCN2C(=NC(=O)CCC(=O)O)SC3CS(=O)(=O)CC32)cc1` (stereo not given) it was -4.52%. Take `NCCNS(=O)(=O)c1ccc(N)cc1`: the activity, negative = inhibition is -3.44% [at 11.4 µM]. For `CN(C)Cc1ccccc1-c1nccc(NCc2cccs2)n1`, the AC50 was 0.794 µM (active).

In general, AC50 refers to the concentration at which the activity in the assay is half-maximal.
